Common to all, as to assay: DAPPL (digital affinity profiling via proximity ligation, sequencing); 10 mM Tris-HCl pH 7.5, 50 mM NaCl, 1 mM DTT, 4% glycerol, room temperature, 30 min; GST-TFs on glutathione beads, 16-mer random dsDNA library, 0.1% formaldehyde crosslink after washing; high values mean tight binding
Conditions in all cases: protein: recombinant; tags: N-terminal GST; dsDNA, one strand shown

One assay concerns the target T1, ELK1 (Homo sapiens, UniProt P19419 1-428).
T1 sequence: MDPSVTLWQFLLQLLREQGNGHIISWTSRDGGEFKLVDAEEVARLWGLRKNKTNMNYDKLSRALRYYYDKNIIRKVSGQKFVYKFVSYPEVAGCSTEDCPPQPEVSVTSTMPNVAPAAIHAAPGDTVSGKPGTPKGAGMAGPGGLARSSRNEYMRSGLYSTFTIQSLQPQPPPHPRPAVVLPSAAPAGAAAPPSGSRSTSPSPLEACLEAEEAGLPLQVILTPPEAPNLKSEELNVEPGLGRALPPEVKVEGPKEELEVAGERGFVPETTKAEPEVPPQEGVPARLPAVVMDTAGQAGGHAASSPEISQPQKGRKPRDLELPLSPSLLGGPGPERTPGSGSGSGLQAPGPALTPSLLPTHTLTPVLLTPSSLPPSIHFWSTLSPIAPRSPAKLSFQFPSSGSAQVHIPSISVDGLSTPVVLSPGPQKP
An outline of the steps:
(§1)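 Sequencing on an Illumina NextSeq500 followed washing, crosslinking with 0.1% formaldehyde, proximity ligation (BsaI/T4 ligase, 1 h, 37 °C) and PCR amplification of pools that had been incubated for 30 min at room temperature with 200 nmole of a random double-stranded 16-mer DNA library in Tris/NaCl/DTT/glycerol buffer. Each pool held DNA-barcoded human transcription factors, expressed in yeast as GST fusions and captured on glutathione beads, plus a tag-only sample. Binding signal is a hexamer's read frequency for a factor divided by its frequency in the tag-only sample.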

For another assay, the target named is T2, GABPA (Homo sapiens, UniProt Q06546 1-454).
T2 sequence: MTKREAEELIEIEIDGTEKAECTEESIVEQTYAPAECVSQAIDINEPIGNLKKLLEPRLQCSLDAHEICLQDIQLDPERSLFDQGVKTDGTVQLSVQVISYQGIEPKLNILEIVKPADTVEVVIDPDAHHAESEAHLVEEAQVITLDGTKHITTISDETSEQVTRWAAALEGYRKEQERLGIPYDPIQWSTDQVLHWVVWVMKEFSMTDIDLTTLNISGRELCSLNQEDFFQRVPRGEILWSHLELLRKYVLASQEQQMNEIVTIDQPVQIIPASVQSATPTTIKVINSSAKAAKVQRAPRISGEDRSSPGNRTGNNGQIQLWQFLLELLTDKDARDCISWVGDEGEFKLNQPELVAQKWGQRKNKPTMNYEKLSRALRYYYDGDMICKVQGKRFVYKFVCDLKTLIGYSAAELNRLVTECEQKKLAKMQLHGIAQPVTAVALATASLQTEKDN
An outline of the steps:
as §1

The next assay deals with T3, ERG (Homo sapiens, UniProt P11308 1-479).
T3 sequence: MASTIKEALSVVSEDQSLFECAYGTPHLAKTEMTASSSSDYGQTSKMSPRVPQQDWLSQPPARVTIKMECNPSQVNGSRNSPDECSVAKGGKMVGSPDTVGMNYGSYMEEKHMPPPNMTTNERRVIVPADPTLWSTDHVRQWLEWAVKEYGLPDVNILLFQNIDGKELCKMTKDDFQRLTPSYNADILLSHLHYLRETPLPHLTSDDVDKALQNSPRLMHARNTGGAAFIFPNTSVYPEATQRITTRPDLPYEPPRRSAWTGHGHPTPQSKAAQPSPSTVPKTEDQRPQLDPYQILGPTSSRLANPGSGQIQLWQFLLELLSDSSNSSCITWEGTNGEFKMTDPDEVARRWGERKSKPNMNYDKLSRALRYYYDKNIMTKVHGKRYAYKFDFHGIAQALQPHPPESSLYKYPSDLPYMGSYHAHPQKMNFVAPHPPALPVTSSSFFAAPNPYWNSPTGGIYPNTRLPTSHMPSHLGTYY
The essentials:
as §1

Another assay deals with ELF1 (Homo sapiens, UniProt P32519 1-619). The essentials: as §1
Chain of ELF1 (P32519 whole entry): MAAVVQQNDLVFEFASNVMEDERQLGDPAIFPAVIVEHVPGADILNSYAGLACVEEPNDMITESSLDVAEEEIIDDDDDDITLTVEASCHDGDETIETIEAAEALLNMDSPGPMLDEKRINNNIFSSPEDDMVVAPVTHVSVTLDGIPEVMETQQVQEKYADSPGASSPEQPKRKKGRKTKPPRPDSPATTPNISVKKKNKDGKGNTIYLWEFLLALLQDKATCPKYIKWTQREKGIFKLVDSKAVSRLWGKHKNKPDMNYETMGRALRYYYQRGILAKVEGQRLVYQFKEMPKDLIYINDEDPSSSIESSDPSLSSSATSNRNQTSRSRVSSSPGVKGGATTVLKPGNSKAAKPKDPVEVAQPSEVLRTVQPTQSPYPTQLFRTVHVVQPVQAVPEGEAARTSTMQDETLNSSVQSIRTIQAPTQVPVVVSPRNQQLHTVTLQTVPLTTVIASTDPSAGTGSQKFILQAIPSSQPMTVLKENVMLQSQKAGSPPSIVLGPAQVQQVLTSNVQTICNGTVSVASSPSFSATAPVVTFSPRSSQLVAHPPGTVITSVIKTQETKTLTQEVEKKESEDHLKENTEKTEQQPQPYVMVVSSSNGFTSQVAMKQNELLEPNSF
The next assay addresses T4, EHF (Homo sapiens, UniProt Q9NZC4 1-300).
T4 sequence: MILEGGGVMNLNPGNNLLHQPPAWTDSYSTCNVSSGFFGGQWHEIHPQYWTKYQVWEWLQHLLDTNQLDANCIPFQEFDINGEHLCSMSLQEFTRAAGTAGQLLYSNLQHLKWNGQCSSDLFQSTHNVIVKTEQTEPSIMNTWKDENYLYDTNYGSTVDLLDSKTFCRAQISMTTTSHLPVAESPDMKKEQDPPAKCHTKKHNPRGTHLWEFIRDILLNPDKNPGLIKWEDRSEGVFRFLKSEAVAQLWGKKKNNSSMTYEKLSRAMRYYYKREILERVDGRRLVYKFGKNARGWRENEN
The essentials: as §1

The next assay deals with SPIB (Homo sapiens, UniProt Q01892 1-262). An outline of the steps: as §1
Chain of SPIB (Q01892 whole entry): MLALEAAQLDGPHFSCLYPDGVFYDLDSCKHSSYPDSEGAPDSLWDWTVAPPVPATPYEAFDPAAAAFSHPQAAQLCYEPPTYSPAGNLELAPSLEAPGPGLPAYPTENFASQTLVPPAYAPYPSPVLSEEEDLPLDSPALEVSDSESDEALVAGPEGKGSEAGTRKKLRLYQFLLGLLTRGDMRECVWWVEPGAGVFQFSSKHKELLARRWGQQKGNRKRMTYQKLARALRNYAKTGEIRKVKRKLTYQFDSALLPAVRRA
The target of a further assay is T5, ELK3 (Homo sapiens, UniProt P41970 1-407).
T5 sequence: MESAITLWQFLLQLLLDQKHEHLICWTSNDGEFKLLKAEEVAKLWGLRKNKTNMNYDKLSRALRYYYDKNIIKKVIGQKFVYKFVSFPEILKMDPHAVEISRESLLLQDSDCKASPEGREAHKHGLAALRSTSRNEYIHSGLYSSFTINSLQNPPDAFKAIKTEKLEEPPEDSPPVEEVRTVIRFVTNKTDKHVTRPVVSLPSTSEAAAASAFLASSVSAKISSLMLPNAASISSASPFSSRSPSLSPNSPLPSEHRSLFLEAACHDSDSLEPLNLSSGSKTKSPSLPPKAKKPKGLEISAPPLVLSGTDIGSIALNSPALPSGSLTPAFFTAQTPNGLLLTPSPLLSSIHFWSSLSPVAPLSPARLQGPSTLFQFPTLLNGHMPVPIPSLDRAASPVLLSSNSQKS
An outline of the steps:
as §1

A further assay has as its target ETV5 (Homo sapiens, UniProt P41161 1-510). An outline of the steps: as §1
The target of another assay is ELF4 (Homo sapiens, UniProt Q99607 1-663). The essentials: as §1
Chain of ELF4 (Q99607 whole entry): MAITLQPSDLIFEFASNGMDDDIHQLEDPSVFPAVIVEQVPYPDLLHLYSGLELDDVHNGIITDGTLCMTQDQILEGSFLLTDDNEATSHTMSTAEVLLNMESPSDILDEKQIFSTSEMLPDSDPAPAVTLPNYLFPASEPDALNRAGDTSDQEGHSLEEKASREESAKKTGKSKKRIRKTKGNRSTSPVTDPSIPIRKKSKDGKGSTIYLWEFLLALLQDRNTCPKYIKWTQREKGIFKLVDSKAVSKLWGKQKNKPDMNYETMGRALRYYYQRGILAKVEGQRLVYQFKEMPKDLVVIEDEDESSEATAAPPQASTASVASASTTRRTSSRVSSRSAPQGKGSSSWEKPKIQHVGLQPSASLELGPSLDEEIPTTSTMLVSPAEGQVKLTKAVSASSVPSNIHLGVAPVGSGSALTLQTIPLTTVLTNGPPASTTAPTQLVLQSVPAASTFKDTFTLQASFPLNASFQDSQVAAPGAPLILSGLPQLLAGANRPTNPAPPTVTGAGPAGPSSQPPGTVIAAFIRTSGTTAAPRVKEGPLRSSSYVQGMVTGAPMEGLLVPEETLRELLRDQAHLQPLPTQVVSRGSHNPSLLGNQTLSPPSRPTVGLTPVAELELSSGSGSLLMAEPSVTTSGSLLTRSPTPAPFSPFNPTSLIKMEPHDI

Chain of ETV5 (P41161 whole entry): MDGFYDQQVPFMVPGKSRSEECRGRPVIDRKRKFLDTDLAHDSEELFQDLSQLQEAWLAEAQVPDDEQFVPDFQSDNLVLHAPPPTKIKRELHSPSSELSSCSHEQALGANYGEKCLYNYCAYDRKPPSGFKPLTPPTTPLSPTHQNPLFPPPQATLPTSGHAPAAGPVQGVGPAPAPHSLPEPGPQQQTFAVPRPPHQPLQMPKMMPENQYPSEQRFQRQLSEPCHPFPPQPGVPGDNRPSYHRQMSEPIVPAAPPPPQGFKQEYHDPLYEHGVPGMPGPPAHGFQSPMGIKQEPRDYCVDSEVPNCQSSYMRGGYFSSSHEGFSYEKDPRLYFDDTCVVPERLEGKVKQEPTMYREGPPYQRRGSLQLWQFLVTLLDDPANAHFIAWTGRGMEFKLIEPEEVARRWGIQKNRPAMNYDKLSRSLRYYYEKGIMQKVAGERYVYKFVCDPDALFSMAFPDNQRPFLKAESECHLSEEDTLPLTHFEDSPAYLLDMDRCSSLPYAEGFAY

As for GGACTT, the binding signal in the assay with ELK1 was 1.24 fold enrichment (6-mer frequency, TF over GST control); with GABPA it was 1.16 fold enrichment (6-mer frequency, TF over GST control); with ERG it was 1.17 fold enrichment (6-mer frequency, TF over GST control); with ELF1 it was 1.16 fold enrichment (6-mer frequency, TF over GST control); with EHF it was 1.11 fold enrichment (6-mer frequency, TF over GST control); with SPIB it was 1.11 fold enrichment (6-mer frequency, TF over GST control). Further, the binding signal in the assay with ELK3 was 1.11 fold enrichment (6-mer frequency, TF over GST control); with ETV5, 1.15 fold enrichment (6-mer frequency, TF over GST control); in the assay with ELF4 it was 1.09 fold enrichment (6-mer frequency, TF over GST control).

The record behind these values is PMC7862700, “An all-to-all approach to the identification of sequence-specific readers for epigenetic DNA modifications on cytosine”.
